From PubChem BioAssay AID1159580 (chemical genetic matrix, 2015)
Hit rate of the full screen: of about 5,500 compounds, about 2,000 (36%) were called active. Not shown: some 18% with an inconclusive outcome. Rule as the data show it: active = normalized growth mostly below about 0.91 (no sharp cut-off); inconclusive = no clear call, values can overlap the other calls; inactive = mostly above about 0.92. The list shows a part of the results.

Assay: chemical genetic growth profiling, strain panel (AID 1159580);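 also: tested at 20 µM; growth read once vehicle control cultures reached saturation at 30 °C; 1 = growth at the plate median or of vehicle wells; lower values mean less growth of the strain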
Details: growth OD
[1] = S. cerevisiae deletion strains, locus YDR150W, strain NUM1, stronger effect = lower value
[2] = S. cerevisiae deletion strains, locus YNL153C, strain GIM3, stronger effect = lower value
[3] = S. cerevisiae deletion strains, locus YPL055C, strain LGE1, stronger effect = lower value
[4] = S. cerevisiae deletion strains, locus YDL101C, strain DUN1, stronger effect = lower value
[5] = S. cerevisiae deletion strains, locus YHR030C, strain SLT2, stronger effect = lower value

Measured: normalized growth

Oc1ccc(-c2nc(-c3ccc(F)cc3)c(-c3ccncc3)[nH]2)cc1
inactive: S. cerevisiae deletion strains, locus YAL040C, strain CLN3, stronger effect = lower value 0.975 | S. cerevisiae deletion strains, locus YCL061C, strain MRC1 (second series), stronger effect = lower value 1.01 | [1] 1 | S. cerevisiae deletion strains, locus YER002W, strain NOP16, stronger effect = lower value 1 | S. cerevisiae deletion strains, locus YMR307W, strain GAS1, stronger effect = lower value 1.02 | [2] 0.999 | S. cerevisiae deletion strains, locus YNL175C, strain NOP13, stronger effect = lower value 1.03 | S. cerevisiae deletion strains, locus YNL197C, strain WHI3, stronger effect = lower value 1.02 | S. cerevisiae deletion strains, locus YNL224C, strain SQS1, stronger effect = lower value 1.02 | S. cerevisiae deletion strains, locus YOR083W, strain WHI5 (second series), stronger effect = lower value 1.03 | [3] 1.02

O=S(=O)(Oc1cc(Cl)cc(Cl)c1)c1cccc(S(=O)(=O)Oc2cc(Cl)cc(Cl)c2)c1
inactive: S. cerevisiae deletion strains, locus YAL013W, strain DEP1, stronger effect = lower value 1.01 | S. cerevisiae deletion strains, locus YBR229C, strain ROT2, stronger effect = lower value 1.01 | S. cerevisiae deletion strains, locus YCL061C, strain MRC1, stronger effect = lower value 1.01 | [4] 1.01 | S. cerevisiae deletion strains, locus YDL134C, strain PPH21, stronger effect = lower value 1.01 | [1] 1 | S. cerevisiae deletion strains, locus YEL061C, strain CIN8, stronger effect = lower value 1.01 | S. cerevisiae deletion strains, locus YGR078C, strain PAC10, stronger effect = lower value 1.02 | [5] 1.04 | S. cerevisiae deletion strains, locus YHR087W, strain rtc3, stronger effect = lower value 0.996 | S. cerevisiae deletion strains, locus YJR043C, strain POL32, stronger effect = lower value 1 | S. cerevisiae deletion strains, locus YJR075W, strain HOC1, stronger effect = lower value 0.988 | S. cerevisiae deletion strains, locus YLR039C, strain RIC1, stronger effect = lower value 1.1 | S. cerevisiae deletion strains, locus YLR058C, strain SHM2 (second series), stronger effect = lower value 0.998 | S. cerevisiae deletion strains, locus YLR085C, strain ARP6, stronger effect = lower value 1.06 | S. cerevisiae deletion strains, locus YLR262C, strain YPT6, stronger effect = lower value 1.02 | S. cerevisiae deletion strains, locus YML094W, strain GIM5, stronger effect = lower value 1.01 | S. cerevisiae deletion strains, locus YMR219W, strain ESC1, stronger effect = lower value 0.998 | S. cerevisiae deletion strains, locus YMR263W, strain SAP30, stronger effect = lower value 0.992 | [2] 1.01 | S. cerevisiae deletion strains, locus YNL298W, strain CLA4 (second series), stronger effect = lower value 1.07 | S. cerevisiae deletion strains, locus YNL322C, strain KRE1, stronger effect = lower value 1.01 | S. cerevisiae deletion strains, locus YNR030W, strain Alg12, stronger effect = lower value 1.01 | S. cerevisiae deletion strains, locus YOL006C, strain TOP1, stronger effect = lower value 1.06 | [3] 1.01 | S. cerevisiae deletion strains, locus YPL241C, strain CIN2, stronger effect = lower value 1.03 | S. cerevisiae deletion strains, locus YPR135W, strain CTF4, stronger effect = lower value 1.01 | S. cerevisiae strains, strain wild type, stronger effect = lower value 1.04

O=S(=O)(CS(=O)(=O)Oc1ccc(Cl)c(Cl)c1)Oc1ccc(Cl)c(Cl)c1
inactive: S. cerevisiae deletion strains, locus YAR019C, strain CDC15, stronger effect = lower value 0.95 | S. cerevisiae deletion strains, locus YBL105C, strain PKC1, stronger effect = lower value 0.944 | S. cerevisiae deletion strains, locus YBR135W, strain CKS1, stronger effect = lower value 0.947 | S. cerevisiae deletion strains, locus YBR136W, strain MEC1, stronger effect = lower value 0.946 | S. cerevisiae deletion strains, locus YBR160W, strain CDC28, stronger effect = lower value 0.946 | S. cerevisiae deletion strains, locus YDL017W, strain CDC7, stronger effect = lower value 0.937 | S. cerevisiae deletion strains, locus YDL028C, strain MPS1, stronger effect = lower value 0.946 | [4] 0.971 | S. cerevisiae deletion strains, locus YDL108W, strain KIN28, stronger effect = lower value 0.937 | S. cerevisiae deletion strains, locus YDL132W, strain cdc53, stronger effect = lower value 0.968 | S. cerevisiae deletion strains, locus YDL214C, strain PRR2, stronger effect = lower value 0.986 | S. cerevisiae deletion strains, locus YDR052C, strain DBF4, stronger effect = lower value 0.937 | S. cerevisiae deletion strains, locus YDR054C, strain cdc34, stronger effect = lower value 0.932 | S. cerevisiae deletion strains, locus YDR226W, strain ADK1, stronger effect = lower value 0.913 | S. cerevisiae deletion strains, locus YDR477W, strain SNF1, stronger effect = lower value 0.966 | S. cerevisiae deletion strains, locus YER123W, strain YCK3, stronger effect = lower value 0.989 | S. cerevisiae deletion strains, locus YER133W, strain GLC7, stronger effect = lower value 0.969 | S. cerevisiae deletion strains, locus YFL009W, strain cdc4, stronger effect = lower value 0.931 | S. cerevisiae deletion strains, locus YFL029C, strain CAK1, stronger effect = lower value 0.95 | S. cerevisiae deletion strains, locus YFR003C, strain YPI1, stronger effect = lower value 0.944 | S. cerevisiae deletion strains, locus YFR019W, strain FAB1, stronger effect = lower value 0.946 | S. cerevisiae deletion strains, locus YFR028C, strain CDC14, stronger effect = lower value 0.97 | S. cerevisiae deletion strains, locus YGR040W, strain KSS1, stronger effect = lower value 0.983 | S. cerevisiae deletion strains, locus YGR052W, strain FMP48, stronger effect = lower value 1.02 | S. cerevisiae deletion strains, locus YGR092W, strain DBF2, stronger effect = lower value 0.905 | S. cerevisiae deletion strains, locus YHR079C, strain IRE1, stronger effect = lower value 0.918 | S. cerevisiae deletion strains, locus YHR082C, strain KSP1, stronger effect = lower value 1.03 | S. cerevisiae deletion strains, locus YHR205W, strain SCH9, stronger effect = lower value 0.756 | S. cerevisiae deletion strains, locus YIL147C, strain SLN1, stronger effect = lower value 0.943 | S. cerevisiae deletion strains, locus YJL095W, strain BCK1, stronger effect = lower value 0.935 | S. cerevisiae deletion strains, locus YJL128C, strain PBS2, stronger effect = lower value 0.969 | S. cerevisiae deletion strains, locus YJL157C, strain FAR1, stronger effect = lower value 0.959 | S. cerevisiae deletion strains, locus YJR016C, strain ILV3, stronger effect = lower value 0.951 | S. cerevisiae deletion strains, locus YJR066W, strain TOR1 (second series), stronger effect = lower value 0.994 | S. cerevisiae deletion strains, locus YJR066W, strain TOR1, stronger effect = lower value 1.03 | S. cerevisiae deletion strains, locus YKL048C, strain ELM1, stronger effect = lower value 0.963 | S. cerevisiae deletion strains, locus YKL067W, strain YNK1, stronger effect = lower value 0.983 | S. cerevisiae deletion strains, locus YKL101W, strain HSL1, stronger effect = lower value 0.981 | S. cerevisiae deletion strains, locus YKL193C, strain SDS22, stronger effect = lower value 0.944 | S. cerevisiae deletion strains, locus YKL203C, strain TOR2, stronger effect = lower value 1.05 | S. cerevisiae deletion strains, locus YLR113W, strain HOG1, stronger effect = lower value 0.962 | S. cerevisiae deletion strains, locus YLR133W, strain CKI1, stronger effect = lower value 0.961 | S. cerevisiae deletion strains, locus YLR403W, strain SFP1, stronger effect = lower value 0.823 | S. cerevisiae deletion strains, locus YML070W, strain DAK1, stronger effect = lower value 0.991 | S. cerevisiae deletion strains, locus YMR001C, strain CDC5, stronger effect = lower value 0.94 | S. cerevisiae deletion strains, locus YMR205C, strain PFK2 (second series), stronger effect = lower value 0.972 | S. cerevisiae deletion strains, locus YMR277W, strain FCP1, stronger effect = lower value 0.949 | S. cerevisiae deletion strains, locus YNL006W, strain LST8, stronger effect = lower value 0.967 | S. cerevisiae deletion strains, locus YNL020C, strain ARK1, stronger effect = lower value 0.955 | S. cerevisiae deletion strains, locus YNL161W, strain CBK1, stronger effect = lower value 0.949 | S. cerevisiae deletion strains, locus YNL183C, strain NPR1, stronger effect = lower value 1.09 | S. cerevisiae deletion strains, locus YNL207W, strain RIO2, stronger effect = lower value 0.941 | S. cerevisiae deletion strains, locus YNL222W, strain SSU72, stronger effect = lower value 0.955 | S. cerevisiae deletion strains, locus YNL307C, strain MCK1 (second series), stronger effect = lower value 0.961 | S. cerevisiae deletion strains, locus YOL078W, strain AVO1, stronger effect = lower value 0.946 | S. cerevisiae deletion strains, locus YOL136C, strain PFK27, stronger effect = lower value 0.949 | S. cerevisiae deletion strains, locus YOR061W, strain CKA2, stronger effect = lower value 0.984 | S. cerevisiae deletion strains, locus YOR119C, strain RIO1, stronger effect = lower value 1.05 | S. cerevisiae deletion strains, locus YOR231W, strain MKK1, stronger effect = lower value 1.07 | S. cerevisiae deletion strains, locus YOR329C, strain SCD5, stronger effect = lower value 0.951 | S. cerevisiae deletion strains, locus YPL031C, strain PHO85, stronger effect = lower value 0.948 | S. cerevisiae deletion strains, locus YPL153C, strain RAD53, stronger effect = lower value 0.974 | S. cerevisiae deletion strains, locus YPL204W, strain HRR25, stronger effect = lower value 0.945 | S. cerevisiae deletion strains, locus YPL209C, strain IPL1, stronger effect = lower value 0.949 | S. cerevisiae deletion strains, locus YPL256C, strain CLN2, stronger effect = lower value 0.945 | S. cerevisiae deletion strains, locus YPR025C, strain CCL1, stronger effect = lower value 0.956 | S. cerevisiae deletion strains, locus YPR106W, strain ISR1, stronger effect = lower value 0.942 | S. cerevisiae deletion strains, locus YPR111W, strain DBF20, stronger effect = lower value 0.938 | S. cerevisiae deletion strains, strain NNK1, stronger effect = lower value 0.956 | S. cerevisiae deletion strains, strain TSCII, stronger effect = lower value 0.945
active: [5] 0.85
